Screening data (PubChem BioAssay)
The list is not random: actives were taken first. Their share in the collection is about 2.4%.
Pf Dd2 inh – blocks growth of Plasmodium falciparum Dd2 parasites; P. falciparum Dd2 growth, SYBR Green, 72 h; active compounds read low; activity change, % at 10 µM; 94,000 compounds, 2.3% hits; AID 1159554; in the data active = activity change below about -80%
C diff HTS – C. difficile growth inhibition; 86,000 compounds, 0.25% hits; Clostridium difficile clinical isolate growth, OD600, 24 h; active compounds read low; AID 1259249; growth activity, negative = inhibition, % at 16 µg/mL (by protocol);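 active = mean growth activity at or below -80% and every replicate also at or below -80%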
Hits are given with their value; – = inactive; ? = inconclusive; · = no result given; ! = a repeat was not active.

SMILES	Pf Dd2 inh	C diff HTS
C[C@@H]1CN([C@H](C)CO)C(=O)c2cc(NC(=O)Nc3ccc(F)cc3)ccc2O[C@@H](C)CCCCO[C@H]1CN(C)S(C)(=O)=O	–	–
Cc1noc(C)c1NC(=O)Nc1ccc2c(c1)C(=O)N([C@H](C)CO)C[C@H](C)[C@@H](CN(C)Cc1ccc(Cl)c(Cl)c1)OCCCC[C@H](C)O2	–	–
C[C@@H]1CN([C@H](C)CO)S(=O)(=O)c2ccc(C#CC(C)(C)O)cc2O[C@H]1CN(C)Cc1ccncc1	–	–
CO[C@H]1CN(C)C(=O)c2cc(NC(=O)Nc3ccc(C(F)(F)F)cc3)ccc2OC[C@@H](C)NC[C@H]1C	–	·
CCCN(C)C[C@H]1Oc2cc(C#Cc3ccccc3OC)ccc2S(=O)(=O)N([C@@H](C)CO)C[C@H]1C	–	–
C[C@H](CO)N1C[C@H](C)[C@H](CN(C)Cc2ccc(C(=O)Nc3ccccc3N)cc2)Oc2ccc(NS(=O)(=O)c3ccccc3)cc2CC1=O	-85	–
C[C@@H]1CN([C@@H](C)CO)C(=O)c2cccc(NS(=O)(=O)c3ccc(Cl)cc3)c2O[C@@H]1CN(C)Cc1ccc(C(=O)Nc2ccccc2N)cc1	-92	–
CN1c2ccc(C#Cc3cccnc3)cc2[C@@H]2[C@@H](CCN2C(=O)C2CCC2)[C@@H]1CO	-87	–
COc1ccccc1C#Cc1ccc2c(c1)O[C@@H](CN(C)Cc1cccnc1)[C@@H](C)CN([C@@H](C)CO)S2(=O)=O	–	–
CC(C)NC(=O)Nc1ccc2c(c1)C(=O)N([C@@H](C)CO)C[C@H](C)[C@H](CN(C)S(=O)(=O)c1ccc(Cl)cc1)OCCCC[C@@H](C)O2	-83	–
Cc1ccc(S(=O)(=O)Nc2ccc3c(c2)C(=O)N([C@H](C)CO)C[C@H](C)[C@H](CN(C)Cc2ccc(Cl)c(Cl)c2)OCCCC[C@H](C)O3)cc1	–	–
Cc1noc(C)c1S(=O)(=O)Nc1ccc2c(c1)CC(=O)N([C@H](C)CO)C[C@@H](C)[C@@H](CN(C)Cc1ccc(C(=O)Nc3ccccc3N)cc1)O2	-89	–
COc1ccc(S(=O)(=O)Nc2ccc3c(c2)C(=O)N([C@@H](C)CO)C[C@H](C)[C@@H](CN(C)C(=O)c2ccccc2)OCCCC[C@@H](C)O3)cc1	-89	–
COc1ccc(S(=O)(=O)N2CCC3(CC2)CN(Cc2ccncc2)[C@@H](CO)c2[nH]c4cc(OC)ccc4c23)cc1	-87	–
C[C@@H]1CCCCO[C@H](CN(C)C(=O)Nc2cccc3ccccc23)[C@@H](C)CN([C@@H](C)CO)C(=O)c2cc(NC(=O)Nc3ccc(C(F)(F)F)cc3)ccc2O1	-81	–
Cc1noc(C)c1S(=O)(=O)Nc1ccc2c(c1)C(=O)N([C@H](C)CO)C[C@H](C)[C@H](CN(C)C)OCCCC[C@H](C)O2	–	–
O=C(CN1CCOCC1)NCC[C@H]1CC[C@H](NS(=O)(=O)c2ccc(Cl)cc2)[C@H](CO)O1	–	–
C[C@@H]1CN([C@@H](C)CO)C(=O)c2cccc(NC(=O)c3ccc(-c4nccs4)cc3)c2O[C@@H]1CN(C)Cc1ccc(-c2ccccc2)cc1	–	–
COc1ccc(NC(=O)N(C)C[C@H]2Oc3c(NC(=O)c4nc5ccccc5s4)cccc3C(=O)N([C@@H](C)CO)C[C@@H]2C)cc1	–	–
C[C@H](CO)N1C[C@H](C)[C@@H](CN(C)C(=O)C2CCC2)Oc2ncc(C3=CCCC3)cc2C1=O	–	–
C[C@@H]1CCCCO[C@H](CN(C)C(=O)CCCN(C)C)[C@H](C)CN([C@@H](C)CO)C(=O)c2cc(NC(=O)Nc3ccc(C(F)(F)F)cc3)ccc2O1	-88	·
CCS(=O)(=O)N1CCCCN2[C@H](CO)[C@@H](c3ccc(C#Cc4ccccc4OC)cc3)[C@@H]2C1	–	–
O=C(c1ccc(F)cc1)N1CC(=O)N2[C@@H](CO)[C@H](c3ccc(-c4cccnc4)cc3)[C@@H]2C1	–	–
C[C@H]1CN([C@@H](C)CO)C(=O)c2cccc(NC(=O)c3nc4ccccc4s3)c2O[C@@H]1CN(C)C(=O)NC1CCCCC1	–	·
C[C@@H]1CCCCO[C@H](CN(C)C(=O)Nc2ccc(C(F)(F)F)cc2)[C@H](C)CN([C@@H](C)CO)C(=O)c2cc(NS(=O)(=O)c3cccs3)ccc2O1	?	–
SMILES	Pf Dd2 inh	C diff HTS
COc1ccc2c3c(n(C)c2c1)[C@H](CO)N(CC1CC1)CC31CCN(C(=O)c2ccc3c(c2)OCO3)CC1	–	–
C[C@@H]1CN([C@@H](C)CO)C(=O)c2cc(NC(=O)Nc3ccc4c(c3)OCO4)ccc2O[C@@H](C)CCCCO[C@H]1CN(C)Cc1ccc(Cl)c(Cl)c1	–	–
COc1ccc(C#Cc2ccc([C@H]3[C@@H](CO)N4CCCCN(Cc5ccccc5F)C[C@H]34)cc2)cc1	–	-100
COc1ccc2c3c([nH]c2c1)[C@H](CO)N(Cc1ccncc1)CC31CCN(C(=O)c2cccnc2)CC1	–	–
Cc1ccc(S(=O)(=O)N(C)C[C@@H]2Oc3ccc(NC(=O)Cc4cn(C)c5ccccc45)cc3C(=O)N([C@@H](C)CO)C[C@H]2C)cc1	–	–
O=C([C@H]1[C@H](CO)[C@H]2Cn3c(ccc(/C=C/c4ccccc4)c3=O)[C@H]2N1CC1CC1)N1CCOCC1	–	–
CO[C@@H]1CN(C)C(=O)c2ccc(NC(=O)Nc3ccccc3F)cc2OC[C@@H](C)N(CCC(F)(F)F)C[C@H]1C	-85.5	–
CO[C@H]1CN(C)C(=O)c2ccc(NC(=O)Nc3ccccc3Cl)cc2OC[C@H](C)NC[C@@H]1C	–	–
CCCNC(=O)N(C)C[C@H]1Oc2cc(-c3ccccc3F)ccc2S(=O)(=O)N([C@@H](C)CO)C[C@@H]1C	–	–
Cc1ccccc1-c1ccc(C2[C@H]3CNC[C@@H]2N3C(=O)Nc2ccc(Cl)cc2)cc1 (some centres not stated)	–	-97!
